Source: PubChem BioAssay (NCATS)
Records with an inconclusive call do not appear. The source made the active and inactive calls. The call rests on the fitted dose curve; in most records, active means well fitted curve in the direction sought with a large enough effect; inconclusive means small, poorly fitted or top-dose-only effect, or another doubt; inactive means no such curve, though single readings can be large; an effect the other way counts as inactive or inconclusive.

Columns and labels:
[1] = qHTS of pediatric cancer cell lines to identify multiple opportunities for drug repurposing: Primary screen for NB1643 cells (AID 1347099); further: nearly all actives have a fitted effect of over 50% in size
In short: (§1)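 Readout: CellTiter-Glo luminescence, 48 h treatment. Controls DMSO (neutral) and bortezomib 2.3 µM final (positive). Potency and efficacy taken from primary-screen concentration-response curves.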

[2] = qHTS of pediatric cancer cell lines to identify multiple opportunities for drug repurposing: Primary screen for LAN-5 cells (AID 1347100)
In short: (§2)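 Cells (500-1,000/well) in growth media were settled 5 h at 37 degrees C, then given compounds for 48 h. Viability was read as CellTiter-Glo luminescence. Primary runs used MIPE at 11 points (0.78 nM-46 µM) and NPC at 8 points (0.59 nM-46 µM); follow-ups used 11 points.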

[3] = qHTS of pediatric cancer cell lines to identify multiple opportunities for drug repurposing: Primary screen for BT-12 cells (AID 1347101); further: nearly all actives have a fitted effect of over 25% in size
In short: (§3)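 Cells (500-1,000/well) rested 5 h, then received compounds for 48 h; metabolically active cells were measured by CellTiter-Glo luminescence. Final concentrations spanned up to 46 µM (MIPE, 11-point) or 0.59 nM-46 µM (NPC, 8-point) in primary screens, 11-point in follow-ups.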

[4] = qHTS of pediatric cancer cell lines to identify multiple opportunities for drug repurposing: Primary screen for Rh18 cells (AID 1347102); further: nearly all actives have a fitted effect of over 65% in size
In short: as §2

[5] = qHTS of pediatric cancer cell lines to identify multiple opportunities for drug repurposing: Primary screen for OHS-50 cells (AID 1347103); further: nearly all actives have a fitted effect of over 40% in size
In short: as §3

[6] = qHTS of pediatric cancer cell lines to identify multiple opportunities for drug repurposing: Primary screen for RD cells (AID 1347104); further: nearly all actives have a fitted effect of over 55% in size
In short: as §1

[7] = qHTS of pediatric cancer cell lines to identify multiple opportunities for drug repurposing: Primary screen for MG 63 (6-TG R) cells (AID 1347105); further: nearly all actives have a fitted effect of over 50% in size
In short: as §1

[8] = qHTS of pediatric cancer cell lines to identify multiple opportunities for drug repurposing: Primary screen for Rh30 cells (AID 1347107); further: nearly all actives have a fitted effect of over 75% in size
In short: as §2

[9] = qHTS of pediatric cancer cell lines to identify multiple opportunities for drug repurposing: Primary screen for Rh41 cells (AID 1347108); further: nearly all actives have a fitted effect of over 70% in size
In short: as §1

[10] = qHTS of pediatric cancer cell lines to identify multiple opportunities for drug repurposing: Primary screen for control Hh wild type fibroblast cells (AID 1347106); further: nearly all actives have a fitted effect of over 55% in size
In short: as §2

Measured: Potency
Potency means the concentration at half of the fitted maximal effect.

Nc1ccc(-c2ccc3ncc4ccc(=O)n(-c5cccc(C(F)(F)F)c5)c4c3c2)cn1
active: [1] 418 nM | [2] 29.6 nM | [3] 3430 nM | [4] 148 nM | [5] 6.9 nM | [6] 235 nM | [7] 0.9 nM | [8] 1660 nM | [9] 26.4 nM

C[C@@H]1C[C@H]2[C@@H]3CCC4=CC(=O)C=C[C@]4(C)[C@@]3(F)[C@@H](O)C[C@]2(C)[C@@]1(O)C(=O)CO
inactive: [1] | [2] | [3] | [4] | [5] | [6] | [10] | [8] | [9]

Nc1ncnc2c1ncn2[C@@H]1O[C@H](CO)[C@@H](O)[C@@H]1O
active: [1] 833 nM | [2] 1480 nM | [3] 6110 nM | [4] 1870 nM | [5] 3850 nM | [6] 1660 nM | [7] 3720 nM | [9] 2350 nM
inactive: [10]

C[C@]12CCC3=C4CCC(=O)C=C4CC[C@@H]3[C@H]1CC[C@@]2(O)CC#N
inactive: [1] | [2] | [3] | [4] | [5] | [6] | [7] | [10] | [8] | [9]

CC=C1C2C=C(C)CC1(N)c1ccc(=O)[nH]c1C2 (configuration not stated)
inactive: [1] | [2] | [3] | [4] | [5] | [6] | [7] | [10] | [8] | [9]

CC(NCCc1ccc(O)cc1)C(O)c1ccc(O)cc1 (configuration not stated)
inactive: [1] | [2] | [3] | [4] | [5] | [6] | [7] | [10] | [8] | [9]

Cc1cccc(-c2[nH]c(C(C)(C)C)nc2-c2ccc3c(c2)OCO3)n1
active: [1] 11800 nM | [2] 4180 nM | [3] 7690 nM | [5] 2730 nM | [6] 9350 nM | [9] 1180 nM
inactive: [4] | [7] | [8]

CNC(=O)c1cc(Oc2ccc(NC(=O)Nc3ccc(Cl)c(C(F)(F)F)c3)c(F)c2)ccn1
inactive: [10]
active: [1] 13200 nM | [2] 20900 nM | [3] 12200 nM | [4] 23500 nM | [5] 10900 nM | [6] 16600 nM

Cc1cn([C@@H]2C[C@@H](O)[C@H](CO)O2)c(=O)[nH]c1=O
inactive: [1] | [2] | [3] | [4] | [5] | [6] | [7] | [10] | [8] | [9]

CNC1[C@H](O)C(O[C@@H]2C(O)C(O[C@H]3O[C@H]([C@@H](C)NC)CC[C@H]3N)[C@@H](N)C[C@H]2N)OC[C@]1(C)O (some centres not stated)
inactive: [1] | [2] | [3] | [4] | [5] | [6] | [10] | [8] | [9]

OC[C@H]1O[C@@H](O[C@H]2[C@@H](O)[C@@](O)(CO)O[C@@H]2CO)[C@H](O)[C@@H](O)[C@@H]1O
inactive: [1] | [2] | [3] | [4] | [5] | [6] | [7] | [10] | [8] | [9]

O=C1CCCC(=O)C1C(=O)c1ccc(C(F)(F)F)cc1[N+](=O)[O-]
inactive: [1] | [2] | [3] | [4] | [5] | [6] | [7] | [10] | [8] | [9]

O=C(O)C1=CO[C@@H](O[C@@H]2O[C@H](CO)[C@H](O)[C@H](O)[C@H]2O)[C@@H]2C(CO)=CC[C@H]12
inactive: [1] | [2] | [3] | [4] | [5] | [6] | [10] | [8] | [9]

N#Cc1c(N(CC(=O)O)CC(=O)O)sc(C(=O)O)c1CC(=O)O
inactive: [1] | [2] | [3] | [4] | [5] | [6] | [7] | [10] | [8] | [9]

CN(C)CCN(C)C(=O)c1ccc(NC(=O)Nc2ccc(-c3nc(N4CCOCC4)c4ccn(CC(F)(F)F)c4n3)cc2)cc1
active: [1] 418 nM | [2] 2640 nM | [3] 3060 nM | [4] 187 nM | [5] 43.2 nM | [6] 372 nM | [7] 187 nM | [10] 52.6 nM | [9] 166 nM

N[C@@H](CC(=O)N1CCn2c(nnc2C(F)(F)F)C1)Cc1cc(F)c(F)cc1F
inactive: [2] | [3] | [4] | [5] | [6] | [10] | [8]
active: [1] 11800 nM

OC[C@H]1O[C@@H](Oc2ccc(O)cc2)[C@H](O)[C@@H](O)[C@H]1O
inactive: [1] | [2] | [3] | [4] | [5] | [6] | [7] | [10] | [9]
